HEK293 viab = reduces viability of HEK-293 SNCA reporter cells; 0.12% of 150,000 active; Potency, µM (top dose mostly 57.1 µM), without a hit: at the top dose activity change, negative = cytotoxicity, hits mostly cytotoxic; HEK-293-SNCA-luc viability, GF-AFC fluorescence, 24 h;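 further: potency means the concentration at half of the fitted maximal effect; 0% = DMSO-treated cells and -100% = medium-only wells without cells; nearly all actives have a fitted effect of over 30% in size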
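Cytotoxicity counterscreen: after 24 h compound treatment of genome-edited SNCA-luciferase HEK-293 cells, live-cell protease substrate GF-AFC read by fluorescence after 30 min; activity scaled between DMSO (0%) and medium-only (-100%), curves Hill-fitted.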
SNCA expr inhib = reduces expression of the alpha-synuclein gene | HEK-293 SNCA-luciferase knock-in, luminescence, 24 h | Potency, µM (titrated, usually from 57.2 µM), for the others: at the top dose activity change, negative = inhibition, actives largely listed as inhibitors | 0.17% of 140,000 active | AID 1671194;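 further: potency means the concentration at half of the fitted maximal effect; plate controls were DMSO cells for no effect and cell-free wells for full effect; nearly all actives have a fitted effect of over 45% in size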
GPT2 inhibitor = blocks human glutamate pyruvate transaminase 2. Q8TD30. Recombinant GPT2, coupled pyruvate oxidase/HRP Amplex Red fluorescence. Potency, µM (titrated, usually from 57.7 µM), without a hit: top-dose activity change, negative = inhibition, most hits filed as inhibitors. 0.25% of 100,000 active; further: potency means the concentration at half of the fitted maximal effect; nearly all actives have a fitted effect of over 60% in size
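Fluorescence read-out: pyruvate from GPT2 turnover coupled to pyruvate oxidase, HRP and Amplex Red (0.2mM ThPP, 0.2U/mL PO and HRP, 50uM Amplex final). Substrates 250uM a-KG, 2mM L-alanine; enzyme 10ng/uL; 30 min RT.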
IP6K1 inh = IP6K1 kinase inhibition; IP6K1 kinase, ADP-Glo luminescence, 2 h; active compounds read low; 0.81% of 140,000 active; AID 1645851; activity change, % (series mostly up to about 58 µM); Q92551; in the data active means activity change below about -25%
Target sequence (Q92551 whole entry, looked up): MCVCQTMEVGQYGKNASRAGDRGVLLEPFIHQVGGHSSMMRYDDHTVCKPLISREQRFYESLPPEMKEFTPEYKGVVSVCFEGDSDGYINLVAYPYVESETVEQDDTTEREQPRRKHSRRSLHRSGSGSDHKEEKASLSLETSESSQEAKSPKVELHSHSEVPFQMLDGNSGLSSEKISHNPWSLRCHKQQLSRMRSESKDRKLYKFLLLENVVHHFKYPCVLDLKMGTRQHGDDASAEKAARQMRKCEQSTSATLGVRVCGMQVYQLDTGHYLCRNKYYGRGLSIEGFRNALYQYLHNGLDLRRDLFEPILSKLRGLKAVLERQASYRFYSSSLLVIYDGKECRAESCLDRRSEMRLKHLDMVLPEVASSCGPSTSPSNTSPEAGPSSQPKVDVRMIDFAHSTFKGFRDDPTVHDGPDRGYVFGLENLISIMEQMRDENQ
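ADP-Glo luminescence measures ADP made by human IP6K1 during a 2 h RT reaction with ATP/IP6 (mix at 1.3 mM/130 uM); top library doses 57.5 and 19.1 uM final.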
IP6K1 conf = confirmation of human IP6K1 inhibitors; recombinant IP6K1 kinase, ADP-Glo luminescence, 2 h; Potency, µM (highest dose often 49 µM), for the others: at the highest dose activity change, negative = inhibition, actives largely listed as inhibitors; shares compounds with IP6K1 inh; 13% of 1,200 active; further: potency means the concentration at half of the fitted maximal effect; nearly all actives have a fitted effect of over 65% in size
Starred values were filed as active, the others as inactive; i = inactive; ? = inconclusive; · = not tested or not shown; ! = a repeat was not active; [ ] = remark or other dose. In the library only some 1.1% were active in any assay of this set; here they are far more common. Unless noted, the call rests on the fitted dose curve; in most records, active means well fitted curve in the direction sought with a large enough effect; inconclusive means small, poorly fitted or top-dose-only effect, or another doubt; inactive means no such curve, though single readings can be large; an effect the other way counts as inactive or inconclusive. Unless noted, on the % scale 0 is the no-effect control and ±100 the full control effect.

SMILES | HEK293 viab | SNCA expr inhib | GPT2 inhibitor | IP6K1 inh | IP6K1 conf
C[C@@H](CN(C)C)CN1c2ccccc2Sc2ccccc21 | 24.2%[23.9 µM] | -22.0%[25.6 µM] | i | 1.1 | ·
NC(=O)Cc1c[nH]c2ncc(-c3ccccc3F)cc12 | 6.9%[87.6 µM] | 4.3%[87.6 µM] | ? | -38.3* | ?
Cc1ccc(CN(Cc2ccco2)C(=O)c2oc3c(C)c(C)ccc3c2C)cc1 | 0.6% | -6.1% | · | -29.0* | ?
CC(C)CCN(Cc1ccco1)C(=O)Cn1ncc2c([nH]c3ccccc32)c1=O | -0.4% | ? | · | -28.6* | -9.2%
CN(C)c1ccc(NC(=O)c2ccc3c(c2)N(C)C2CCCCN2C3=O)cc1 (stereo unspecified) | -27.2%[12.5 µM] | 87.3% | ? | 5.9 | ·
Cn1cccc1-c1noc(C2CCN(C(=O)NC(C)(C)C)CC2)n1 | 17.6% | -3.0% | -3.0% | 23.1 | ·
O=C(NCC1CC1)c1ccc2nnc(Cc3ccco3)n2c1 | -10.5%[87.6 µM] | 15.9%[87.6 µM] | i | -27.0*! | ?
O=C(Nc1cccc(F)c1)Nc1ccnn1C1CCN(C(=O)C2CCC2)CC1 | 3.6% | 18.5% | -0.7%[11.5 µM] | -31.8* | -5.3%
O=C(c1cc2ccc3cccnc3c2[nH]1)N1CCN(c2cccc(Cl)c2)CC1 | ? | ? | · | 27.4 | ·
NC(=O)Cc1c[nH]c2ncc(-c3cccc(O)c3)cc12 | -4.3%[87.6 µM] | -23.3%[87.6 µM] | 2.2%[88.5 µM] | -38.4* | ?
O=C(c1ccccc1)n1nc(-c2ccco2)nc1NCc1ccccc1Cl | 4.9% | 67.8% | · | -30.6* | -22.0%
COc1cccc(N2CCN(C(=O)CCSCc3ccccc3F)CC2)c1 | 2.6% | 44.5% | · | -29.0* | -13.0%
Cc1ccc(NC(=O)c2nc3sccn3c2-c2cccc(C(F)(F)F)c2)cc1 | -11.8% | -25.6% | 1.6% | 7.8 | ·
Cc1cnccc1CN(C)Cc1ccc2c(C)cc(=O)oc2c1 | -2.3% | 0.8% | -3.5% | -14.7 | ·
CCC(=O)c1cc(-c2ccc(Cl)cc2)n(-c2ccc(S(N)(=O)=O)cc2)c1C | -12.9% | · | 3.0% | -34.0* | ?
COC(=O)c1cccc(CN2C(=O)SC(Nc3ccc(Cl)cc3)C2=O)c1 (stereo unspecified) | -3.8% | 10.5% | · | -12.9 | ·
COc1cccc(-c2ncc3c(n2)OCCN(c2ccccc2)C3=O)c1 | -7.5%[87.6 µM] | ? | -9.7%[88.5 µM] | -26.6* | ?
CN1C[C@@H](NC(=O)Nc2ccccc2)C[C@H]1c1nc(-c2ccc(F)cc2)no1 | -13.9%[87.6 µM] | -26.3%[87.6 µM] | -3.4%[88.5 µM] | -10.3 | ·
Cc1ccc(-c2cc(C(F)(F)F)nn2-c2ccc(S(N)(=O)=O)cc2)cc1 | ? | 21.7% | -3.1% | 6.7 | ·
CN1CCOc2c(C(=O)NCc3cccnc3)cc(-c3ccccc3F)cc21 | ? | -9.3%[87.6 µM] | 3.5%[88.5 µM] | -28.6* | -16.8%
O=C(c1cccnc1)N1CCC2(CC1)CC(N(Cc1ccc(F)cc1)C1CC1)CCO2 (stereo unspecified) | -6.9% | ? | i | -8.1 | ·
COc1ccc(NC(=O)C2CCN(C(=O)c3ncn4c3COC(c3ccccc3)C4)CC2)cc1 (stereo unspecified) | 0.5% | 84.5% | i | -30.5* | -12.6%
O=S(=O)(c1ccc(Cl)cc1)c1nc(-c2cccs2)oc1N1CCCCC1 | 7.5% | 33.0% | · | -27.0* | 13.0%
CC(C)c1cc(-c2n[nH]c(=O)n2-c2ccc3c(ccn3C)c2)c(O)cc1O | -25.2% | ? | -4.8% | -42.5* | 9.2µM*
CCOC(=O)c1ccc(NC2SC(=O)N(Cc3cccc(C(=O)O)c3)C2=O)cc1 (stereo unspecified) | -15.0% | 111.1% | · | -45.8* | ?
SMILES | HEK293 viab | SNCA expr inhib | GPT2 inhibitor | IP6K1 inh | IP6K1 conf
COc1ccccc1N1CCN(S(=O)(=O)c2ccc(F)c(C(=O)Nc3ccc(C)c(F)c3)c2)CC1 | 0.0% | -14.1% | · | -28.1* | 2.8%
Cc1c(Cl)cccc1-n1ncc(C(=O)Nc2ccc(Br)cc2F)c1C1CCNCC1 | 8.7% | -21.9% | · | -26.3* | ?
O=Cc1ccc(-c2ccc(C(=O)O)cn2)cc1 | 2.0%[87.6 µM] | 8.6%[87.6 µM] | 3.5%[88.5 µM] | -26.8* | 5.5%
O=C(NCc1ccc(Cl)cc1)c1cc(-c2ccc(Cl)cc2Cl)c2nncn2n1 | -11.8%[12.5 µM] | -0.7% | 1.9% | 4.4 | ·
Cn1ncc2c(C(=O)NCC(F)F)cc(-c3ccccc3F)nc21 | · | · | · | -2.6 | ·
COc1ccc(C=Cc2cc(OC)c(OC)c(OC)c2)cc1O | -13.8% | -2.1% | 2.2% | · | ·
NC(=O)c1ccc([N+](=O)[O-])cc1Cl | 2.5%[23.9 µM] | -8.1%[25.6 µM] | 3.4% | 34.3 | ·
O=C1C(SCCO)=C(SCCO)C(=O)c2ccccc21 | 1.0% | ? | ? | · | 10.3µM*
Cc1ccc(-c2ncc(C(=O)N3CCC(Nc4ncccn4)CC3)c(=O)[nH]2)cc1 | 16.8% | -18.9% | 0.3% | 5.2 | ·
O=C1C(c2c(O)[nH]c3ccccc23)=Nc2ccccc21 | -10.7%[23.9 µM] | -23.2% | -8.9%[27.3 µM] | -15.6 | ·
Cn1nc(-c2ccncc2)cc1NC(=O)C1CC1 | 9.2%[87.6 µM] | 6.0%[87.6 µM] | i | 2.2 | ·
CC1=C(C(=O)Nc2ccccc2C)C(c2cccs2)n2nc(SCc3cc(C)ccc3C)nc2N1 (stereo unspecified) | 6.8% | -5.5% | · | -0.1 | ·
COc1ccc(-c2c(-c3cc(C(=O)O)ccn3)ncn2C)cc1 | -20.3% | · | -25.9% | -34.7* | ?
Cc1nn2c(c1-c1ccccc1-c1ccccc1)N(Cc1ccccc1)CCC2 | ? | ? | 0.4%[88.5 µM] | -2.0 | ·
O=C(c1cnccn1)N1CCC2(CCN(Cc3ccccc3)CC2)CC1 | 7.4% | -9.1% | · | · | ·
CCOC(=O)c1ccc(NC(=O)CSc2nnc(-c3ccncc3)n2-c2ccccc2)cc1 | 0.2% | 28.1% | · | -26.6* | 21.4%
CN1C(=O)NC(Cc2c[nH]c3c(Cl)cccc23)C1=O (stereo unspecified) | · | · | · | · | 23.3%
CC1=C[C@@H](CNC(=O)NC2CCCCC2)[C@H](C(C)C)C[C@H]1Cc1nc2c(C)cccc2[nH]1 | -26.9% | -9.8% | -7.3% | 8.2 | ·
CCCCNC(=O)c1cc(Sc2ccc(OCC)cc2)nc2ccccc12 | 13.2% | 13.8% | · | -25.7* | -12.1%
Fc1cccc(CN2CCNc3cc(Nc4ccccc4)ncc3C2)c1 | ? | 32.2%[87.6 µM] | i | -5.3 | ·
COc1ccc2c(c1)CN(CC=C(C)C)C(=O)CCN2CC(O)Cc1ccccc1 (stereo unspecified) | · | · | · | -15.5 | ·
CCCCOC(=O)/C(C#N)=C/c1ccc(-c2ccc(Br)cc2)o1 | 8.7% | 38.6% | · | -30.7* | 9.4%
C[C@H](NC(=O)C[C@@H]1c2nc(NC(=O)c3ccc(F)cc3)sc2C[C@@H]2[C@](C)(CO)[C@H](O)CC[C@]21C)c1ccccc1 | ? | ? | ? | -7.8 | ·
